Assay results reported in PubChem BioAssay (NCI).
The panel holds about 79,000 compounds, 15% with a hit somewhere; the sample as a whole holds those more often. Activity calls are given as the source filed them. No stated cut-off is given here; in the data, active means growth inhibition above about 70%; inactive means the rest.

Legend:
[1] = NCI Yeast Anticancer Drug Screen. Data for the rad52 strain (AID 147);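 further: 0% = growth of vehicle-treated control cultures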; details: S. cerevisiae rad52 mutant growth inhibition, hits give high values
Outline: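 Measured: yeast growth inhibition. System: strain with a defined DNA damage repair alteration. Reference: vehicle-treated control cultures.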

[2] = NCI Yeast Anticancer Drug Screen. Data for the wt1 strain (AID 149);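 further: 0% = growth of vehicle-treated wt1 cultures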; details: S. cerevisiae wt1 strain (SPY 50644) growth inhibition, hits give high values
Outline: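 Vehicle-normalised growth inhibition; strain wt1; compound exposure.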

[3] = NCI Yeast Anticancer Drug Screen. Data for the rad50EPP+ strain (AID 151);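 further: 0% = growth of vehicle-treated control cultures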; details: S. cerevisiae rad50 mutant strain, hits give high values
Outline: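 One strain with a rad50 alteration (rad50EPP+) was compound-treated, its growth then compared to that of vehicle controls.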

[4] = NCI Yeast Anticancer Drug Screen. Data for the mgt1 strain (AID 153); details: S. cerevisiae mgt1 mutant growth inhibition, hits give high values
Outline: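 After exposure of the mgt1 yeast mutant to compound, growth was measured and reported as inhibition compared with vehicle controls.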

[5] = NCI Yeast Anticancer Drug Screen. Data for the rad50 strain (AID 155);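 further: 0% = growth of vehicle-only cultures of the same strain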; details: S. cerevisiae rad50 strain growth inhibition, hits give high values
Outline: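 A DNA repair-deficient yeast mutant serves as the test organism; compound-induced growth inhibition is calculated against vehicle-treated cells.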

[6] = NCI Yeast Anticancer Drug Screen. Data for the mec2-1 strain (AID 157); details: S. cerevisiae mec2-1 strain, hits give high values
Outline: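 Test agents were screened against the mec2-1 yeast strain, with defined DNA repair or cell cycle alteration. Growth was scored as inhibition against vehicle-only controls.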

[7] = NCI Yeast Anticancer Drug Screen. Data for the rad14 strain (AID 159);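 further: 0% = growth of vehicle-treated control cultures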; details: S. cerevisiae rad14 strain growth inhibition, hits give high values
Outline: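 Vehicle-treated cultures served as the baseline for growth inhibition of a DNA repair-mutant yeast strain exposed to each compound.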

[8] = NCI Yeast Anticancer Drug Screen. Data for the sgs1 mgt1 strain (AID 161);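 further: 0% = growth of cultures given vehicle only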; details: S. cerevisiae sgs1 mgt1 strain, hits give high values
Outline: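 Mutant yeast exposed to compound; growth scored against vehicle-only wells.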

[9] = NCI Yeast Anticancer Drug Screen. Data for the CLN2oe strain (AID 163);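 further: 0% = growth of vehicle-only control cultures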; details: S. cerevisiae CLN2oe strain, hits give high values
Outline: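 Here, growth inhibition in a cell-cycle-altered yeast strain after compound exposure was quantified against vehicle control growth.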

[10] = NCI Yeast Anticancer Drug Screen. Data for the cln2 rad14 strain (AID 165);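 further: 0% = growth equal to vehicle treated cultures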; details: S. cerevisiae cln2 rad14 strain, hits give high values
Outline: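 Growth of compound-exposed yeast (cln2 rad14 genotype) measured and expressed as inhibition relative to vehicle.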

[11] = NCI Yeast Anticancer Drug Screen. Data for the bub3 strain (AID 167); details: S. cerevisiae bub3 mutant strain, hits give high values
Outline: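 Inhibition values come from growth of compound-treated mutant yeast normalised to vehicle-treated controls.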

[12] = NCI Yeast Anticancer Drug Screen. Data for the wt2 strain (AID 169);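 further: 0% = growth of vehicle-treated yeast cultures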; details: S. cerevisiae wt2 strain growth inhibition, hits give high values
Outline: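 Genetically defined yeast strains from a DNA-repair/cell-cycle panel were used. Compound-exposed yeast growth was measured, and the inhibition was calculated relative to vehicle treatment.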

[13] = NCI Yeast Anticancer Drug Screen. Data for the mlh1 strain (AID 171);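 further: 0% = growth of vehicle-treated control cultures of the same strain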; details: S. cerevisiae mlh1 strain growth inhibition, hits give high values
Outline: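 Here the genetically defined yeast mutant is grown with each compound, and the extent to which its growth falls below that of vehicle-exposed cells is reported.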

[14] = NCI Yeast Anticancer Drug Screen. Data for the sgs1 strain (AID 173);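 further: 0% = growth of vehicle-only control cultures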; details: S. cerevisiae sgs1 mutant, hits give high values
Outline: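 Relative growth inhibition, referenced to vehicle, was determined in a yeast strain with a defined alteration affecting DNA damage repair or cell cycle control after compound exposure.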

[15] = NCI Yeast Anticancer Drug Screen. Data for the mlh1 rad18 strain (AID 175); details: S. cerevisiae mlh1 rad18 strain growth inhibition, hits give high values
Outline: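 In this whole-cell yeast screen, a strain with altered DNA damage repair is challenged with compound, and its growth is measured against matched vehicle-treated controls.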

[16] = NCI Yeast Anticancer Drug Screen. Data for the rad18 strain (AID 177); details: S. cerevisiae rad18 mutant growth inhibition, hits give high values
Outline: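 Screen uses a yeast strain with a defined lesion in DNA damage repair; compound effect is read as loss of growth compared to untreated vehicle cultures.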

[17] = at 5.0 µM (retest, dose inferred, filed as 0.5)
[18] = at 50.0 µM (retest, dose inferred, filed as 5.0)

Measured: growth inhibition

CN(C)/C(=N/C(=S)Nc1ccccc1)SCc1ccccc1
inactive: [1]; at 1.2 µM -3% | [1]; at 3.7 µM -4% | [1]; at 11.0 µM -2% | [1]; at 33.0 µM 6% | [1]; at 100.0 µM 12% | [2]; at 1.2 µM -2% | [2]; at 3.7 µM -3% | [2]; at 11.0 µM 0% | [2]; at 33.0 µM 6% | [2]; at 100.0 µM 6% | [3]; at 1.2 µM 0% | [3]; at 3.7 µM 1% | [3]; at 11.0 µM -5% | [3]; at 33.0 µM 1% | [3]; at 100.0 µM 13% | [4]; at 1.2 µM 1% | [4]; at 3.7 µM 2% | [4]; at 11.0 µM 4% | [4]; at 33.0 µM 11% | [4]; at 100.0 µM 16% | [5]; at 1.2 µM -5% | [5]; at 3.7 µM -5% | [5]; [17] -7% | [5]; at 11.0 µM -7% | [5]; at 33.0 µM 8% | [5]; at 100.0 µM 10% | [6]; at 1.2 µM -5% | [6]; at 3.7 µM -5% | [6]; [17] -1% | [6]; at 11.0 µM -4% | [6]; at 33.0 µM 10% | [6]; at 100.0 µM 16% | [7]; at 1.2 µM -4% | [7]; at 3.7 µM -5% | [7]; at 11.0 µM -2% | [7]; at 33.0 µM 13% | [7]; at 100.0 µM 18% | [8]; [17] 11% | [9]; at 1.2 µM -8% | [9]; at 3.7 µM -11% | [9]; at 11.0 µM -13% | [9]; at 33.0 µM -6% | [9]; at 100.0 µM -1% | [10]; [17] -15% | [10]; [18] 44% | [11]; at 1.2 µM -4% | [11]; at 3.7 µM -2% | [11]; [17] 6% | [11]; at 11.0 µM 3% | [11]; at 33.0 µM 8% | [11]; at 100.0 µM 14% | [12]; at 1.2 µM -2% | [12]; at 3.7 µM -2% | [12]; at 11.0 µM 0% | [12]; at 33.0 µM 11% | [12]; at 100.0 µM 14% | [13]; at 1.2 µM -2% | [13]; at 3.7 µM 0% | [13]; at 11.0 µM 3% | [13]; at 33.0 µM 11% | [13]; at 100.0 µM 20% | [14]; at 1.2 µM -3% | [14]; at 3.7 µM 0% | [14]; at 11.0 µM 7% | [14]; at 33.0 µM 25% | [14]; at 100.0 µM 30% | [15]; [17] -1% | [16]; at 1.2 µM -4% | [16]; at 3.7 µM -1% | [16]; at 11.0 µM 1% | [16]; at 33.0 µM 16% | [16]; at 100.0 µM 24%
active: [5]; [18] 70% | [5]; at 50.0 µM 99.2% | [6]; [18] 76% | [6]; at 50.0 µM 99.7% | [8]; [18] 91% | [8]; at 50.0 µM 99% | [10]; at 50.0 µM 98.8% | [11]; [18] 86% | [11]; at 50.0 µM 99.5% | [15]; [18] 76% | [15]; at 50.0 µM 97.7%

CCCCCCCC/C=C\CCCCCCCCN
active: [1]; at 33.0 µM 98% | [1]; at 100.0 µM 97% | [2]; at 33.0 µM 98% | [2]; at 100.0 µM 98% | [3]; at 33.0 µM 96% | [3]; at 100.0 µM 97% | [4]; at 33.0 µM 99% | [4]; at 100.0 µM 98% | [5]; at 33.0 µM 96% | [5]; at 50.0 µM 91.2% | [5]; at 100.0 µM 96% | [6]; at 33.0 µM 98% | [6]; at 50.0 µM 92.5% | [6]; at 100.0 µM 98% | [7]; at 33.0 µM 97% | [7]; at 100.0 µM 97% | [8]; [18] 98% | [8]; at 50.0 µM 93% | [9]; at 33.0 µM 98% | [9]; at 100.0 µM 97% | [10]; [18] 96% | [10]; at 50.0 µM 90% | [11]; at 33.0 µM 97% | [11]; [18] 97% | [11]; at 50.0 µM 91% | [11]; at 100.0 µM 96% | [12]; at 33.0 µM 98% | [12]; at 100.0 µM 97% | [13]; at 33.0 µM 97% | [13]; at 100.0 µM 97% | [14]; at 33.0 µM 97% | [14]; at 100.0 µM 96% | [15]; at 50.0 µM 91.3% | [16]; at 33.0 µM 97% | [16]; at 100.0 µM 97%
inactive: [1]; at 1.2 µM 4% | [1]; at 3.7 µM 0% | [1]; at 11.0 µM -10% | [2]; at 1.2 µM 13% | [2]; at 3.7 µM 17% | [2]; at 11.0 µM 9% | [3]; at 1.2 µM 17% | [3]; at 3.7 µM 21% | [3]; at 11.0 µM 21% | [4]; at 1.2 µM 18% | [4]; at 3.7 µM 30% | [4]; at 11.0 µM 22% | [5]; at 1.2 µM -1% | [5]; at 3.7 µM -7% | [5]; [17] 30% | [5]; at 11.0 µM -15% | [5]; [18] 64% | [6]; at 1.2 µM 1% | [6]; at 3.7 µM 15% | [6]; [17] 45% | [6]; at 11.0 µM -18% | [6]; [18] 30% | [7]; at 1.2 µM -22% | [7]; at 3.7 µM -21% | [7]; at 11.0 µM -19% | [8]; [17] -68% | [9]; at 1.2 µM 17% | [9]; at 3.7 µM 11% | [9]; at 11.0 µM 28% | [10]; [17] 42% | [11]; at 1.2 µM 0% | [11]; at 3.7 µM 14% | [11]; [17] -10% | [11]; at 11.0 µM 14% | [12]; at 1.2 µM -7% | [12]; at 3.7 µM -1% | [12]; at 11.0 µM -24% | [13]; at 1.2 µM -16% | [13]; at 3.7 µM -16% | [13]; at 11.0 µM -17% | [14]; at 1.2 µM -3% | [14]; at 3.7 µM -11% | [14]; at 11.0 µM -15% | [15]; [17] 26% | [15]; [18] 27% | [16]; at 1.2 µM -1% | [16]; at 3.7 µM 7% | [16]; at 11.0 µM -13%
